# This is part of a sample that, as a whole, favours compounds with a hit. Of some 83,000 tested, about 20% had one in any assay.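 In brief: 96-well plates, 48 h treatment, single concentration, percent growth endpoint.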 Unmarked numbers belong to inactive results. Activity calls are given as the source filed them. How the source made its calls: active means growth percent below 10; inactive means the rest.
# System: UACC-257 melanoma
# Assay: NCI-60 one-dose screen, 48 h (100 = growth as untreated, 0 = no growth, -100 = all killed)
# Details: 10 µM unless noted
row,Structure (SMILES),growth
1,COc1cc2cc(Oc3ccc(NC(=O)Nc4ccc(Cl)c(C(F)(F)F)c4)cc3)c(C)nc2cc1OCCN1CCCCC1,-49.4% (active)
2,CN1CCN(c2ccc3nc(-c4ccc5nc(-c6ccc(C(F)(F)F)cc6)[nH]c5c4)[nH]c3c2)CC1,87.2%
3,Cc1c(C(=O)Nc2nc(-c3ccccc3)cs2)nnn1-c1ccccc1Br,13.2% [50 µM]
4,Clc1ccc(Nc2nc(Nc3ccccc3)nc(Nc3ccc(-c4cc(-c5ccc(Cl)cc5)on4)cc3)n2)cc1,70.1%
5,C=C1CC[C@@H]2[C@@](C)(CCC[C@]2(C)C(=O)O)[C@@H]1CC[C@H](CO)CCO,109%
6,COC(=O)CCC(=O)c1ccccc1,106%
7,COc1ncnc2c1ncn2C/C(Br)=C(\Br)CCl,-40.5% (active)
8,CN1CCC(OC2c3ccccc3CCc3ccccc32)CC1,92.6%
9,O=[N+]([O-])c1ccc(C=C2C(Cl)=C(Cl)C(Cl)=C2Cl)cc1,67.7%
10,COc1ccc(OC)c(/C=C2\Oc3cc(O)ccc3C2=O)c1,103%
11,COC(=O)[C@@]12CC[C@@H](C)[C@]3(C[C@@H](c4ccoc4)OC3=O)[C@H]1CC[C@@H]1O[C@@]12C,99.6%
12,COc1ccc(-c2nc3sc(C)cn3c2/C=C/C(=O)c2cc(OC)c(OC)c(OC)c2)cc1,50.8%
13,C=CC(=O)N1CC2(CC(n3nc(-c4ccc(Oc5ccccc5)cc4)c4c(N)ncnc43)C2)C1,5.54% (active)
14,Cc1cc(=O)c2c(C)ccc(C)c2[nH]1,80.5%
15,O=C1CN2CCC1C/C2=C\c1ccnc2c(Cl)cccc12 (stereo not drawn),95.2%
16,O=C1c2ccccc2-c2nnc(-c3ccc(Br)cc3)cc21,52.6%
17,COc1ccc(-c2nn(-c3ccc(NC(=O)c4ccc(Cl)c(Cl)c4)cc3)cc2-c2ccncc2)cc1Cl,93.3%
18,O=c1oc2ccccc2cc1-c1csc(N=Nc2c(O)[nH]c3ccc(Cl)cc23)n1,80.1%
19,COc1cc2nc(N3CCC[C@H](NC4=CC(=O)c5ccccc5C4=O)C3)nc(N)c2cc1OC,97.7%

row,Structure (SMILES),growth
1,O=C1C(N2CCOCC2)=Cc2cccc3cccc1c23,101%
2,CCOC(=O)c1c(-c2cc(OC)c(OC)c(OC)c2)csc1N,104%
3,N#Cc1c(-c2cccc(F)c2)cc(-c2ccc(Br)s2)[nH]c1=O,87.4%
4,COc1ccc(NC(=O)c2ccc3c(c2)nc(-c2ccc(Cl)cc2)n3-c2cc(C(C)(C)C)[nH]n2)cc1,96.4%
5,Oc1cccc(Nc2nc(-c3ccccn3)cs2)c1,110%
6,O=S(=O)(/N=C1C=C/C(=N\S(=O)(=O)c2ccccc2)c2ccccc2\1)c1ccccc1,95.1%
7,O=C(COc1cccc(/C=C2\COc3ccccc3C2=O)c1)c1ccccc1,72.9%
8,Cc1ccc(S(=O)(=O)N2CCc3ccc(O)c4c3C2Cc2cc(Cl)ccc2-4)cc1 (stereo not drawn),63.4%
9,COc1ccc(OC)c(C2C(C#N)=C(N)Oc3cc(O)ccc32)c1 (stereo not drawn),99.9%
10,CC(=O)N(CC(O)CO)c1c(I)c(C(=O)NCCO)c(I)c(C(=O)NCC(O)CO)c1I (stereo not drawn),103%
11,N#CC1=C(N)Oc2cc(N)ccc2C1c1ccc(F)cc1 (stereo not drawn),95.6%
12,CCN(CC)CCCNc1ccc(C)c2sc3ccccc3c(=O)c12,-61.3% (active)
13,COc1ccc(/C=C2\Oc3cc(C)c(Cl)cc3C2=O)cc1OC,101%
14,Cc1nc2ccc(Cl)cc2n1C,100%
15,COc1ccc(/C=N/NC(=O)c2cnn(CC(O)Cc3ccccc3)c2N)cc1OC1CCCC1 (stereo not drawn),110%
16,COc1ccc(-c2csc3c2-n2cccc2C3=O)cc1O,43.8%
17,COc1cc(C(F)(F)F)ccc1-c1cc(-c2ccc(F)cc2)n[nH]1,82.5%
18,C[C@@H](Oc1cc(-c2cnn(C3CC4(CCNCC4)C3)c2)cnc1N)c1c(F)ccc(Cl)c1Cl,-89.5% (active)
19,CC(C)NCC(O)COc1ccc(CCOCC2CC2)cc1 (stereo not drawn),108%

# From PubChem BioAssay (NCI)
